Screening results (PubChem)
This is a sample that favours compounds with a hit; in the whole collection about 1.6% have one here.
KCNQ2 enhance: potentiators of rat KCNQ2 potassium channel; O88943; CHO-K1 KCNQ2, FluxOR thallium flux fluorescence; hits give high values; B-score at 10 µM; actives 0.54% (n = 310,000); AID 2239;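 active = fluorescence ratio B-score at least 3 SD of library B-scores, with initial fluorescence B-score within 3 of them, cut at about 5.3 in these data; same plate scores as AID 2156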;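 also: B-score of peak minus minimum over baseline fluorescence ratio after K+ and Tl+ stimulus; positive B-score means potentiation of KCNQ2 with more thallium influx and brighter signal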
KCNQ2 inh: inhibitors of rat KCNQ2 potassium channel. B-score at 10 µM. actives 1.1% (n = 310,000). AID 2156. O88943. CHO-K1 KCNQ2, FluxOR thallium flux, 20 min; hits give low values;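 active = fluorescence ratio B-score at most minus 3 library SDs, with starting brightness B-score within 2 library SDs, cut at about -5.5 in these data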
KCNQ2 inh conf: rat KCNQ2 channel inhibition, confirmatory screen; KCNQ2-expressing cells, thallium flux; hits give low values; activity change, negative = inhibition, % at 10 µM; actives 57% (n = 1,000); shares compounds with KCNQ2 inh; AID 493025;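 also: 0% = vehicle wells and values are ratio percent relative to vehicle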
KCNQ1 spec: KCNQ2 inhibitor that also affects human KCNQ1 channel | shares compounds with KCNQ2 inh | AID 493026 | actives 15% (n = 1,000) | KCNQ1-expressing cells, FluxOR thallium flux fluorescence; hits give low values | activity change, negative = inhibition, % at 10 µM;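 active = activity change at least 3 SD of negative controls below their mean in both duplicate wells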;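 also: CHO cells stably transfected with KCNQ1 and depolarized by potassium stimulus; peak minus minimum fluorescence over baseline after thallium addition; 0% = vehicle negative control and -100% = blank without thallium stimulus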
CHO Tl ctr: KCNQ2 inhibitor counter-screen hit in parental CHO cells | shares compounds with KCNQ2 inh | thallium flux counter-screen; hits give low values | activity change, % at 10 µM | actives 14% (n = 1,000) | AID 493029;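 also: 0% = vehicle negative controls with stimulus buffer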
KCNQ2 patch conf: confirmation of rat KCNQ2 potassium channel inhibitors; shares compounds with KCNQ2 inh; KCNQ2-expressing cells, automated patch clamp current; calls only at 10 µM; actives 49% (n = 550)
Kir21 confirm: confirmation of mouse Kir2.1 potassium channel inhibitors; actives 41% (n = 2,300); Tl flux remaining, % of negative control (hits give low values), % at 10 µM; Kir2.1-expressing cells, FluxOR thallium flux fluorescence; hits give low values; AID 2032; shares compounds with KCNQ2 enhance;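 active = Primary-screen hit whose thallium flux fell at least 3 control SD below untreated wells in both duplicates, with normal baseline fluorescence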;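 also: 0% = blank wells without stimulus and 100% = stimulated no-compound controls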
Target sequence (P35561 whole entry, looked up): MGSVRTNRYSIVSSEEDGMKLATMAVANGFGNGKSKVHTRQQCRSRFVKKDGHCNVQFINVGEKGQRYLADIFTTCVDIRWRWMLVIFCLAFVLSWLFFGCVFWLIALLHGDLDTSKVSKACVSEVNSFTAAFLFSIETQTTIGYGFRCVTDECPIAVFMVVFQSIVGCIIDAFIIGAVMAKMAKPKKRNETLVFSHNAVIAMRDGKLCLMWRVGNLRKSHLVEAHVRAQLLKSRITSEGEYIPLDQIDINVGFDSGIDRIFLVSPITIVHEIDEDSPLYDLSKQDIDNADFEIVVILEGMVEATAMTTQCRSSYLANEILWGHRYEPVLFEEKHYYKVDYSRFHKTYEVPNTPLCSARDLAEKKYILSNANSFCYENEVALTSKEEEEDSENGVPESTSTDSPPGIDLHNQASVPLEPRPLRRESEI
HEK293 ctr: parental HEK293 activity in Kir2.1 inhibitor counter-screen; shares compounds with KCNQ2 enhance; parental HEK293 cells, FluxOR thallium flux fluorescence; 0% = unstimulated blank wells; FluxOR signal as % of negative control (100 = no effect), % at 10 µM; actives 19% (n = 2,300);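 active = dye signal at least 3 control SD above or below untreated wells in both duplicates, raw fluorescence within 3, either direction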;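 also: percent is based on the flux ratio of peak minus minimum fluorescence over baseline F0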
CHO-K1 Tl ctr: alters thallium flux in parental CHO-K1 cells, KCNQ2 counter-screen; actives 43% (n = 1,200); shares compounds with KCNQ2 enhance; FluxOR thallium flux fluorescence; zero = vehicle mean+3SD, 100% = vehicle-minus-blank window; activity increase over 3SD of controls, % at 10 µM;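 active = signal rise of at least 3 SD above the untreated control mean, in both duplicate wells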;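 also: counter screen of KCNQ2 potentiator hits so any rise reflects channel-independent effects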
KCNQ1 sel pot: human KCNQ1 counter-target activity of KCNQ2 potentiators. CHO KCNQ1 stable, FluxOR thallium flux fluorescence; beyond 3SD, as % of vehicle-control signal. activation over 3SD threshold, % at 10 µM. actives 28% (n = 1,200). shares compounds with KCNQ2 enhance;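 active = fluorescence ratio rise of at least 3 SD of vehicle wells above their mean, in both replicate wells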;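 also: 0% = vehicle mean plus 3 SD and 100% = vehicle minus unstimulated blank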
KCNQ2 pot conf: rat KCNQ2 channel potentiator confirmation | shares compounds with KCNQ2 enhance | CHO-KCNQ2 cells, FluxOR thallium flux fluorescence | potentiation, less the hit threshold, % at 10 µM | actives 68% (n = 1,200) | AID 2287;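 active = fluorescence ratio rising 3 SD or more over the vehicle control mean in both replicates, plus primary screen hit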;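 also: peak minus minimum thallium fluorescence divided by baseline after K/Tl stimulus; 0% = vehicle mean plus 3 SD and 100% = vehicle minus unstimulated blank difference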
Kir21 spec: mouse Kir2.1 off-target activity of KCNQ2 potentiators; HEK293 Kir2.1, FluxOR thallium flux fluorescence; actives 2% (n = 1,200); AID 2345; shares compounds with KCNQ2 enhance; activity over 3SD threshold, % at 10 µM;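 active = fluorescence ratio rise of at least 3 SD above the vehicle-control mean, seen in both replicates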;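 also: 0% = vehicle mean plus 3 SD and 100% = vehicle minus no-stimulus blank window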
KCNQ2 W236L pot: KCNQ2 potentiators acting on retigabine-insensitive rat KCNQ2 W236L mutant; AID 2558; CHO KCNQ2-W236L, automated patch clamp current; shares compounds with KCNQ2 enhance; current increase over 3SD of negative controls (%), hits give high values, % at 25 µM; actives 10% (n = 940);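 active = current increase at least 3 SD of the untreated controls above them in both duplicate recordings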
The depositor's hits bear a star. Unless noted, no rule for the calls is given here.

How did Oc1ccc(C2NCc3ccccc3-n3cccc32)cc1Cl (configuration not stated) do in these assays?
KCNQ2 enhance: 0.53; KCNQ2 inh: inactive; Kir21 confirm: 59.0%*; HEK293 ctr: inactive

How did CC(C)CNc1c2c(nc3ccccc13)CCC2 do in these assays?
KCNQ2 enhance: 3.15; KCNQ2 inh: inactive

What do the screens show for `CN(C)c1ccc(-[n+]2c(-c3ccccc3)cc(-c3ccccc3)cc2-c2ccccc2)cc1`?
KCNQ2 enhance: -9.11; KCNQ2 inh: -9.11*; Kir21 confirm: inactive; HEK293 ctr: inactive

What do the screens show for `CSc1ncc(CN2CCCC(C(=O)c3cccc(Cl)c3)C2)cn1` (configuration not stated)?
KCNQ2 enhance: 1; KCNQ2 inh: inactive

Results for O=P(Oc1ccccc1)(Oc1ccccc1)C(O)c1ccccc1 (configuration not stated) ?
KCNQ2 inh: inactive

Results for C[C@]12CC3CC(N)(C1)C[C@@](C)(C3)C2 ?
KCNQ2 inh: inactive

Results for COc1ccc(-n2c(-c3ccccc3Br)nc3ccccc3c2=O)cc1 ?
KCNQ2 inh: inactive

How did Cc1cccc(CN2CCN(Cc3ccc(Cl)cc3)CC2)c1 do in these assays?
KCNQ2 inh: inactive; Kir21 confirm: 23.5%*; HEK293 ctr: inactive

What do the screens show for `CN(C)C(=O)Oc1ccc2c(c1)O/C(=C\c1cccc([N+](=O)[O-])c1)C2=O`?
KCNQ2 enhance: 0.61; KCNQ2 inh: inactive

How did COc1ccc(CN2CCCC(C(=O)c3cccc(Cl)c3)C2)cc1 (configuration not stated) do in these assays?
KCNQ2 inh: inactive; Kir21 confirm: 24.5%*; HEK293 ctr: inactive

What do the screens show for `Cc1cccc(CN2CCN(c3ccc(Cl)cc3)CC2)c1`?
KCNQ2 inh: inactive

How did COc1ccc2c(c1)/C(=C/c1cnc[nH]1)C(=O)N2 do in these assays?
KCNQ2 enhance: 6.81*; KCNQ2 inh: inactive; Kir21 confirm: inactive; HEK293 ctr: inactive; CHO-K1 Tl ctr: -5.7; KCNQ1 sel pot: -17.2; KCNQ2 pot conf: 10.4*; Kir21 spec: -45.5; KCNQ2 W236L pot: inactive

Results for NC(N)=N/N=C/c1ccc(N(c2ccccc2)c2ccccc2)cc1 ?
KCNQ2 enhance: 2.4; KCNQ2 inh: inactive; Kir21 confirm: inactive; HEK293 ctr: inactive

What do the screens show for `CNc1cc(Cl)c2nonc2c1[N+](=O)[O-]`?
KCNQ2 enhance: -9.5; KCNQ2 inh: -9.5*; Kir21 confirm: inactive; HEK293 ctr: 54.0%*

What do the screens show for `Fc1ccc(CCNCc2ccccc2Cl)cc1`?
KCNQ2 enhance: 0.28; KCNQ2 inh: inactive

How did COc1ccc(/C=N\N=C(N)N)cc1 do in these assays?
KCNQ2 enhance: 1.1; KCNQ2 inh: inactive

What do the screens show for `c1ccc(-c2cc(-c3ccccc3)[n+](-c3ccccc3)c(-c3ccccc3)c2)cc1`?
KCNQ2 enhance: -12.8; KCNQ2 inh: -12.8*; KCNQ2 inh conf: inactive; KCNQ1 spec: inactive; CHO Tl ctr: inactive; Kir21 confirm: 34.5%*; HEK293 ctr: inactive

How did Cc1ccc(-c2cc(-c3ccc(C)cc3)[n+](C)o2)cc1 do in these assays?
KCNQ2 inh: inactive

How did CCN1CCN(Cc2ccc(C)cc2)CC1 do in these assays?
KCNQ2 enhance: 1.27; KCNQ2 inh: inactive

What do the screens show for `CC(=O)c1ccc(-c2ccccc2)cc1`?
KCNQ2 enhance: 0.72; KCNQ2 inh: inactive

Results for CCc1ccc(C2=NN(CCC(=O)N3CCC4(CC3)OCCO4)C(=O)CC2)cc1 ?
KCNQ2 enhance: 0.19; KCNQ2 inh: inactive

What do the screens show for `COc1ccc(CNC(=O)CCC(=O)N2C[C@H]3C[C@H](C2)c2cccc(=O)n2C3)cc1OC`?
KCNQ2 enhance: 1.07; KCNQ2 inh: inactive

Results for COP(=O)(OC)C(NC(C)=O)C(Cl)(Cl)Cl (configuration not stated) ?
KCNQ2 inh: inactive

What do the screens show for `Brc1ccc(-[n+]2c(-c3ccccc3)cc(-c3ccccc3)cc2-c2ccccc2)cc1`?
KCNQ2 enhance: -8.41; KCNQ2 inh: -8.41*; Kir21 confirm: 34.0%*; HEK293 ctr: inactive

Results for C[n+]1c(-c2ccccc2)cc(-c2ccc(Cl)cc2)cc1-c1ccccc1 ?
KCNQ2 enhance: 1.02; KCNQ2 inh: inactive

How did Cc1ccc(-c2cc(-c3ccccc3)cc(-c3ccccc3)[n+]2-c2ccccc2)cc1 do in these assays?
KCNQ2 inh: inactive; Kir21 confirm: 17.5%*; HEK293 ctr: 59.0%*

What do the screens show for `CCOC(=O)c1ccc(-[n+]2c(-c3ccccc3)cc(-c3ccccc3)cc2-c2ccccc2)cc1`?
KCNQ2 enhance: -8.47; KCNQ2 inh: -8.47*; Kir21 confirm: 39.0%*; HEK293 ctr: inactive

Results for Cc1ccc(-c2cc(-c3ccc(C)cc3)[n+](-c3ccccc3)c(-c3ccc(C)cc3)c2)cc1 ?
KCNQ2 enhance: -12.6; KCNQ2 inh: -12.6*; KCNQ2 inh conf: inactive; KCNQ1 spec: inactive; CHO Tl ctr: inactive; Kir21 confirm: 11.5%*; HEK293 ctr: inactive

Results for CCOc1ccc(-c2cc(C)[n+](CCN3CCOCC3)c(-c3ccc(OCC)cc3)c2)cc1 ?
KCNQ2 inh: inactive

How did CCOC(=O)c1cccc(-[n+]2c(-c3ccccc3)cc(-c3ccccc3)cc2-c2ccccc2)c1 do in these assays?
KCNQ2 enhance: -7.3; KCNQ2 inh: -7.3*; KCNQ2 inh conf: -31.5%*; KCNQ1 spec: inactive; CHO Tl ctr: inactive; KCNQ2 patch conf: inactive; Kir21 confirm: inactive; HEK293 ctr: inactive
